# From ChEMBL document CHEMBL3433997, “St. Jude Leishmania screening dataset” (2016)
# Several values for one entry are separate records, joined by “and”; a condition that tells them apart may be missing. Equal entries are not always repeated.
# Columns and labels:
# Type in all cases: functional
# [1] = molecular target: Solute carrier family 2, facilitated glucose transporter member 1 (Homo sapiens) (UniProt P11166); experiment: ST_JUDE_LEISH: Cytotoxicity at 2uM final concentration against transgenic Leishmania Mexicana promastigotes LmGLUT1 that are glucose transport deficient and complemented with the human glucose transporter GLUT1. Activity is measured by DNA content using SYBR green in vitro
# Chain of Solute carrier family 2, facilitated glucose transporter member 1 (Homo sapiens) (P11166 whole entry): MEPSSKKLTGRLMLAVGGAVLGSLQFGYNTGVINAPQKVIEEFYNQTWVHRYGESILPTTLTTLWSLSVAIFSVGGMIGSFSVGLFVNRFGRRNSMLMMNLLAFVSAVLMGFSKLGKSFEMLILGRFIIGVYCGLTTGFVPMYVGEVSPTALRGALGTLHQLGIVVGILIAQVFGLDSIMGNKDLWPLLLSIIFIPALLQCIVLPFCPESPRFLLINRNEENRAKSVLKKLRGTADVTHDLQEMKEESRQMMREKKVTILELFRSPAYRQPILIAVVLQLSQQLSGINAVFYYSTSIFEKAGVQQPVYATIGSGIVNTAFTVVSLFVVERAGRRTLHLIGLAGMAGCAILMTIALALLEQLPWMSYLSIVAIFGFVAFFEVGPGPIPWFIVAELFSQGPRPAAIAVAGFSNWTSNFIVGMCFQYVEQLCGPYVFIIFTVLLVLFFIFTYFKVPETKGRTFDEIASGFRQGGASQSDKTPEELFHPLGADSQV
# [2] = molecular target: Hexose transporter 1 (Plasmodium falciparum) (UniProt O97467); experiment: ST_JUDE_LEISH: Cytotoxicity at 2uM final concentration against transgenic Leishmania Mexicana promastigotes LmPfHT that are glucose transport deficient and complemented with the Plasmodium falciparum hexose transporter. Activity is measured by DNA content using SYBR green in vitro
# [3] = molecular target: Glucose transporter (Leishmania mexicana) (UniProt O61059); experiment: ST_JUDE_LEISH: Cytotoxicity at 2uM final concentration against transgenic Leishmania Mexicana promastigotes LmGT2 that are glucose transport deficient and complemented with the L. Mexicana glucose transporter 2. Activity is measured by DNA content using SYBR green in vitro
Compound,inhibition [1],inhibition [2],inhibition [3]
Cc1[nH]c(C)c(-c2ccc(Oc3ccc(OC(F)(F)F)cc3)cc2)c(=O)c1Br,-1.24% and 1.98%,-1.18% and 1.4%,-2.31% and 2.01%
O=S(=O)(NCCN1CCCC1)c1ccc(-c2ccc(CN3Cc4ccccc4C3)cc2)s1,-0.63%,-0.5%,-2.59%
CCCCCCCCNCc1c(O)ccc2ccccc12,3.46%,3.25%,5.48%
O=C(Nc1ccc(C(=O)N2CCN(CCN3CCN(c4cccc(C(F)(F)F)c4)CC3)CC2)cc1)c1ccc(C(F)(F)F)cc1,2.54%,2.63%,1.69%
CCN(CC)CCNc1nc(C=Cc2ccc(Cl)cc2)nc2cc3ccccc3cc12,-0.78%,-0.58%,-1.66%
CC1(C)N=C(N)N=C(N)N1OCc1cccc2c1ccc1ccccc12,0.96%,2.76%,0.32%
CCCCCCCN1CC[C@@H](CCCc2ccnc3ccc(OCCCCN/C(N)=N/O)cc23)[C@@H](CC)C1,4.19%,2.68%,2.04%
Oc1ccc(CCNc2nc(NCc3ccccc3-c3ccc(C(F)(F)F)cc3)nc(N3CCNCC3)n2)cc1,1.66%,-2.19%,1.94%
Cc1sc2nc(CSc3ccccc3)nc(N3CCN(CC(=O)N4CCCC4)CC3)c2c1C,5.03%,5.88%,1.41%
OCC1CCN(Cc2ccc(-c3cccc(-c4nc5ccccc5[nH]4)c3)cc2)CC1,1.15%,1.08%,3.83%
O=C(NCCN1CCCCC1)c1cc2cc(-c3ccccc3)ccc2n1S(=O)(=O)c1ccccc1,71.9%,74.7%,55.4%
O=S(=O)(c1ccc2cc[nH]c2c1)N1CCC[C@@H]1CCN1CCC(c2c[nH]c3cnccc23)CC1,3.4%,2.78%,2.1%
